A word on the inhibition: it is the change of the read-out against control, counted positive when it falls.

The structures appear in SMILES notation. In all, about 62,000 compounds went through this assay and about 80 (0.1%) were called active. No rule for the calls is given here. Only a sample is shown. Entries with a potency or affinity are not part of this list.

Ephrin type-A receptor 4 (Mus musculus), sequence (Q03137 whole entry, looked up): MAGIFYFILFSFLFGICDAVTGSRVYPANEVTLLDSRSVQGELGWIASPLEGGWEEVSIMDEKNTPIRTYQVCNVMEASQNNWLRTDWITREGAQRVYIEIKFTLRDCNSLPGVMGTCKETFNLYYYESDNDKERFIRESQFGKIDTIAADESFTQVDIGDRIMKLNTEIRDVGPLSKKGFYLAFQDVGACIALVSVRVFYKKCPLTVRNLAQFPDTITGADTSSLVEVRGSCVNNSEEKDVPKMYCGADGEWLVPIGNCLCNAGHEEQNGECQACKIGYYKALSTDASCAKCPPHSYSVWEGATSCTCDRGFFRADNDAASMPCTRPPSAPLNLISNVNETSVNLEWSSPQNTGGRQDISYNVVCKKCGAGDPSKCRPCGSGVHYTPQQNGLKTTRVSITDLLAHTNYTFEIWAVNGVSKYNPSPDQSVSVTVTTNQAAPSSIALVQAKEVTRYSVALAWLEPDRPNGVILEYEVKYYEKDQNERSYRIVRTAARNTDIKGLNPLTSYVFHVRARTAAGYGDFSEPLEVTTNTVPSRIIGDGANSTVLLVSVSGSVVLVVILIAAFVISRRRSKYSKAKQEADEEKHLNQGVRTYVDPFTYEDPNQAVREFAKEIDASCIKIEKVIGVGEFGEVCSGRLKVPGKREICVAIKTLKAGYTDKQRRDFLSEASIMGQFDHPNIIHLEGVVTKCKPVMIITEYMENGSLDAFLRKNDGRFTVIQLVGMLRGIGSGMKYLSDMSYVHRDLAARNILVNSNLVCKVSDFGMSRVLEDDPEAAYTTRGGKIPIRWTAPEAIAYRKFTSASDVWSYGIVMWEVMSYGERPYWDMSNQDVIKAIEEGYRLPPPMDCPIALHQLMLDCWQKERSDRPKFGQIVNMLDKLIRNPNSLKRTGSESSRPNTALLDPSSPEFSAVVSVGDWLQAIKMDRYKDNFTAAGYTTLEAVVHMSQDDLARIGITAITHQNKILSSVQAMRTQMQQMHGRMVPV

The assay concerns the target Ephrin type-A receptor 4 (Mus musculus) (UniProt Q03137). The assay can be described thus: EphA4 ligand-binding antagonists – biochemical, colorimetric, mouse EphA4, primary screen (AID 689). The settings on record: EphA4-AP binding to KYL peptide, pNPP A405, at 10 µM, active compounds read high.
For `COc1cc(NC(=O)c2ccc(NS(=O)(=O)c3c(C)noc3C)cc2)cc(OC)c1`, the inhibition is -7.5% (inactive).

For `O=C(CSc1nnc(-c2ccco2)c(-c2ccco2)n1)Nc1ccccc1`, the inhibition was 41.7% (inactive).

Regarding `Cc1ccccc1NC(=O)CSc1nnc(-c2ccco2)c(-c2ccco2)n1`, the inhibition is 32.3% (inactive).

As for `CS(=O)(=O)N1CCN(Cc2ccc(Cl)cc2)CC1`, the inhibition is -10.7% [this sample at 5 µg/mL] (inactive).

For `CC(C(=O)O)N1C(=O)/C(=C/c2ccc3c(c2)OCO3)SC1=S` (centres undefined), the inhibition was 0.6% [this sample at 5 µg/mL] (inactive).

On to `CC(C(=O)O)N1C(=O)/C(=C/c2ccc([N+](=O)[O-])cc2)SC1=S` (centres undefined), for which the inhibition is 3.4% [this sample at 5 µg/mL] (inactive).

For `CC(C)C(C(=O)O)N1C(=O)/C(=C/c2ccc3c(c2)OCO3)SC1=S` (centres undefined), the inhibition was -2% [this sample at 5 µg/mL] (inactive).

Take `CC(C)CN1C(=O)/C(=C/c2ccco2)SC1=S`: the inhibition is 30.2% [this sample at 5 µg/mL] (inactive).

Consider `CCOC(=O)C1CCN(CCC(=O)Nc2cccc(Cl)c2)CC1`, for which the inhibition is -3.9% (inactive).

For the compound `COc1ccc(Cc2nnc(NC(=O)c3cccs3)s2)cc1`, the inhibition is -1.1% (inactive).

With `O=C(Cc1cccs1)Nc1nnc(Cc2ccc(F)cc2)s1`, the inhibition was -11.3% (inactive).

Take `O=C(NCCCN1CCOCC1)c1cccc(Cl)c1`: the inhibition is -2.3% [this sample at 5 µg/mL] (inactive).

In the case of `O=C(COc1ccc(Cl)cc1Cl)Nc1ccc(NC(=O)COc2ccc(Cl)cc2Cl)cc1`, the inhibition was -4.1% [this sample at 5 µg/mL] (inactive).

Consider `O=C(c1ccccc1[N+](=O)[O-])N1CCN(C/C=C/c2ccccc2)CC1`, for which the inhibition is -10.3% [this sample at 5 µg/mL] (inactive).

In the case of `CCOc1cc(/C=C2/SC(=S)N(CC)C2=O)ccc1OCc1ccccc1Cl`, the inhibition is 5% [this sample at 5 µg/mL] (inactive).

Consider `CCn1c2ccccc2c2nc3ccccc3nc21`, for which the inhibition is 40.1% (inactive).

In the case of `Cn1c2ccc(Cl)cc2c2nc3ccccc3nc21`, the inhibition is -1.5% (inactive).

As to `Cc1cc(NC(=O)CSc2nnc(C3COc4ccccc4O3)o2)no1` (centres undefined), the inhibition is -5.5% (inactive).

For the compound `N#CC1=C(N)C(C#N)(C#N)C(c2cccnc2)C2CCCC=C12` (centres undefined), the inhibition was -10% (inactive).

With `COC(=O)CN1C(=O)/C(=C\C=C\c2ccccc2)SC1=S`, the inhibition is 7.7% [this sample at 5 µg/mL] (inactive).

`O=C1/C(=C/C=C/c2ccccc2)SC(=S)N1c1cccc(C(F)(F)F)c1`: the inhibition is 3.3% [this sample at 5 µg/mL] (inactive).

With `CCOCCCNc1nc2c(C)cccn2c(=O)c1/C=C1\SC(=S)N(CC(C)C)C1=O`, the inhibition was -4.7% (inactive).

In the case of `CCCN1C(=O)/C(=C/c2c(NCCCOC(C)C)nc3c(C)cccn3c2=O)SC1=S`, the inhibition is 38.4% (inactive).

On to `COc1ccc(/C=C/C(=O)CC(=O)C(Cl)(Cl)Cl)cc1`, for which the inhibition is 5.9% [this sample at 5 µg/mL] (inactive).

For `Cc1nnc(NC(=O)c2sc3nc(-c4cccs4)cc(C(F)(F)F)c3c2N)s1`, the inhibition is 3.5% (inactive).

On to `Cc1c(C(=O)Nc2nccs2)sc2nc(-c3cccs3)cc(C(F)(F)F)c12`, for which the inhibition was 33% (inactive).

As to `CC(=O)c1cccc(NS(=O)(=O)c2cc(OCC(N)=O)c(C)cc2Cl)c1`, the inhibition was -4% (inactive).

`CCOC(=O)C1=C(C)N(CCOC)C(=O)/C1=C\c1sccc1C`: the inhibition was -1.6% [this sample at 5 µg/mL] (inactive).

For the compound `Cc1cc(OCC(=O)O/N=C(\N)Cc2cccs2)ccc1Br`, the inhibition is -4.6% (inactive).

`CCSc1nnc(NC(=O)C(CC)(C(F)(F)F)C(F)(F)F)s1`: the inhibition is -7.4% (inactive).

With `CCSc1nnc(NC(=O)C(C)C)s1`, the inhibition was -5.3% (inactive).

Regarding `Clc1ccc(CN2CCN(/N=C/c3ccc(Cl)c(Cl)c3)CC2)cc1`, the inhibition is 6% [this sample at 5 µg/mL] (inactive).

`Cn1nnnc1SCC(=O)c1ccco1`: the inhibition is 23.3% (inactive).

As to `Cc1ccc2nc(CSc3nc(C)cc(C)c3C#N)[nH]c2c1`, the inhibition is 5.6% (inactive).

On to `Cc1cccc(NC2=Nc3ccccc3N3C2=Nc2c(c(C)nn2-c2ccccc2)C3c2ccc(O)c(O)c2)c1` (centres undefined), for which the inhibition is 37% (inactive).

In the case of `Cc1nn(-c2ccccc2)c2c1C(c1ccc(O)c(O)c1)N1C(=N2)C(Nc2ccccc2)=Nc2ccccc21` (centres undefined), the inhibition was 23.4% (inactive).

`Cc1ccc(N2C(=O)c3n[nH]c(C)c3C2c2cccnc2)cc1` (centres undefined): the inhibition is -11.4% (inactive).

With `Cc1ccc(NC2=Nc3ccccc3N3C2=Nc2c(c(C)nn2-c2ccccc2)C3c2ccc(O)c(O)c2)cc1` (centres undefined), the inhibition is 27.8% (inactive).

Regarding `CCCOc1nc2c(c(=O)n(C)c(=O)n2C)n1CCC`, the inhibition is -3.5% (inactive).

For `CC(=O)c1c(C)n(-c2ccccc2)c2ccc(OCC(O)CN3CCOCC3)cc12` (centres undefined), the inhibition is -25.3% (inactive).

Consider `Cn1c(=O)n(C)c2cc(S(=O)(=O)NCc3ccco3)ccc21`, for which the inhibition is -8% (inactive).

Take `N#CC(c1ccc(O)cc1)N1CCCCC1` (centres undefined): the inhibition is 0.9% (inactive).

Take `Cc1ccc(NC(=O)N2CCC(C(=O)NCC(C)C)CC2)cc1`: the inhibition is -0.8% (inactive).

As to `CC(C)OCCCNC(=O)C1CCC(=O)N1C(C)C` (centres undefined), the inhibition was -3.7% (inactive).

Regarding `COc1ccc(S(=O)(=O)Nc2ccc(NS(=O)(=O)c3ccc(OC)cc3)c3ccccc23)cc1`, the inhibition is -1.5% [this sample at 5 µg/mL] (inactive).

As to `CCc1ccc(S(=O)(=O)Nc2cc(Br)c(O)c3ccccc23)cc1`, the inhibition was 2.2% [this sample at 5 µg/mL] (inactive).

For the compound `Cc1ccc(S(=O)(=O)Oc2cccc(N3C(=O)C4CC=CCC4C3=O)c2)cc1` (centres undefined), the inhibition is -10.4% (inactive).

For the compound `CCN(CC(=O)Nc1ccc2c(c1)OCCO2)c1ccc(S(=O)(=O)N2CCOCC2)cn1`, the inhibition was -6.5% (inactive).

`O=C(Cc1cccs1)N1CCN(c2cccc(Cl)c2)CC1`: the inhibition was 11.4% [this sample at 5 µg/mL] (inactive).

Turning to `COc1cccc(C2CC(=O)N3CN(c4ccccc4F)CSC3=C2C#N)c1` (centres undefined), the inhibition was 12.3% (inactive).

Take `COc1ccc(C2CC(=O)N3CN(c4ccccc4F)CSC3=C2C#N)cc1OC` (centres undefined): the inhibition was -4.9% (inactive).

`CCOC(=O)c1c(NC(=S)Nc2ccccc2)sc2c1CCCCC2`: the inhibition was 1.6% (inactive).

Regarding `CCOC(=O)c1c(NC(=S)Nc2ccccc2)sc2c1CCN(CC)C2`, the inhibition was 0.4% (inactive).

Regarding `Cc1ccc2[nH]c(=O)c(CN(CCCN3CCOCC3)C(=O)NC3CCCCC3)cc2c1`, the inhibition is -12% (inactive).

Turning to `COc1ccccc1Cc1noc(C(C)(C)NC(=O)c2ccccc2)n1`, the inhibition is 9% (inactive).

For the compound `CN(C)CCCNC(=O)CC(c1ccc(F)cc1)c1ccco1` (centres undefined), the inhibition is -15.3% (inactive).

As to `CCOC(=O)C1=C(c2ccccc2)N=c2s/c(=C\c3ccc(O)cc3)c(=O)n2C1c1cccs1` (centres undefined), the inhibition is 23.9% (inactive).

Turning to `CCOC(=O)C1=C(c2ccccc2)N=c2s/c(=C\c3ccc(O)c(OC)c3)c(=O)n2C1c1ccc(OC)cc1` (centres undefined), the inhibition is 7.7% [this sample at 5 µg/mL] (inactive).

In the case of `O=C(O)CCC(=O)NCCn1c(-c2ccccc2)csc1=Nc1ccccc1`, the inhibition was -2.4% (inactive).

`CCOc1ccc(-c2nn(-c3ccccc3)cc2/C=C2\SC(=S)N(CCOC)C2=O)cc1`: the inhibition is 24.2% [this sample at 5 µg/mL] (inactive).

As for `O=C1/C(=C\c2cccnc2)SC(=S)N1C1CCS(=O)(=O)C1` (centres undefined), the inhibition is 1.1% (inactive).

Regarding `CCN(Cc1ccccc1)C(=O)c1ccc([N+](=O)[O-])cc1`, the inhibition was 1.5% [this sample at 5 µg/mL] (inactive).

For `Nc1ccc(N(c2ccccc2)c2ccc(N)cc2)cc1`, the inhibition was 5.1% (inactive).

Turning to `CCOc1ccc(S(=O)(=O)N(CC(=O)Nc2ccccc2C)c2ccc(C)cc2)cc1`, the inhibition is 2% [this sample at 5 µg/mL] (inactive).

In the case of `Cc1cccc2sc(NC(=O)c3ccc(Cl)s3)nc12`, the inhibition was -3.3% (inactive).

Take `Cc1cccc2sc(NC(=O)c3ccccc3C(=O)O)nc12`: the inhibition was -11.2% [this sample at 5 µg/mL] (inactive).

For the compound `CCOC(=O)C(O)(CCC(O)(C(=O)OCC)C(=O)OCC)C(=O)OCC`, the inhibition is -4.3% (inactive).

In the case of `O=C1CCC(C23CC4CC(CC(C4)C2)C3)=NN1`, the inhibition is -8.4% [this sample at 5 µg/mL] (inactive).

Turning to `Cc1nc(-c2ccc(O)c(O)c2)cs1`, the inhibition was 1.8% (inactive).

Consider `Oc1ccc(-c2cn3c(n2)SCC3)cc1`, for which the inhibition is 4.1% (inactive).

As to `Cc1onc(-c2ccccc2Cl)c1C(=O)Nc1ccc(N2CCOCC2)cc1`, the inhibition is 1.6% (inactive).

For `O=C1c2nc3ccccn3c2C(=O)N1Cc1ccccc1`, the inhibition is 6.8% (inactive).

Consider `Cc1ccc(N(CC(=O)N/N=C/c2ccco2)S(=O)(=O)c2ccccc2)cc1`, for which the inhibition is 15.6% (inactive).

Consider `CCOc1ccc(S(=O)(=O)N(CC(=O)O)c2ccccc2)cc1`, for which the inhibition is 0.2% (inactive).

As to `Cc1ccc(-c2nc3ncccc3o2)cc1NC(=O)COc1ccccc1`, the inhibition is 4.8% (inactive).

Turning to `CCOC(=O)c1cnc2c(OC)cccc2c1N1CCN(c2ccccc2OC)CC1`, the inhibition is 3.2% (inactive).

As for `O=[N+]([O-])/C=C/c1cn(Cc2ccc(F)cc2)c2ccccc12`, the inhibition was 30.9% (inactive).

Consider `Cc1cccc(Cn2cc(/C=C/[N+](=O)[O-])c3ccccc32)c1`, for which the inhibition was 40.7% (inactive).

Turning to `Cc1ccc(NC(=O)N2Cc3ccccc3CC2C(=O)NC(C)(C)C)cc1` (centres undefined), the inhibition is 1% (inactive).

With `O=C(/C=C/c1ccc2c(c1)OCO2)c1ccc(Br)cc1`, the inhibition was 3.2% [this sample at 5 µg/mL] (inactive).

With `CNc1ccc(Br)cc(C(=O)/C=C/c2ccc3c(c2)OCO3)c1=O`, the inhibition is 32.2% (inactive).

As to `CCOC(=O)c1sc(NC(NC(=O)c2ccco2)(C(=O)OC)C(F)(F)F)nc1C` (centres undefined), the inhibition was 4.3% (inactive).

Consider `CCN1/C(=C/c2ccc3ccccc3[n+]2CC)C=Cc2ccccc21`, for which the inhibition was 2% (inactive).

In the case of `CCN1/C(=C/C(C)=O)Sc2ccccc21`, the inhibition is -0.8% [this sample at 5 µg/mL] (inactive).

For the origin of these results see PubChem BioAssay AID689 (Sanford-Burnham Center for Chemical Genomics, 2007).
